Source: PubChem BioAssay (The Scripps Research Institute Molecular Screening Center)
PAFAH1B2 inh – inhibitors of human PAFAH1B2. actives 1.2% (n = 340,000). inhibition, % at 3.39 µM. recombinant PAFAH1B2, FP-rhodamine activity probe, fluorescence polarization. AID 492953. P68402;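 active = inhibition above the mean of all tested compounds plus 3 SD, cut at about 24% in these data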;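 note: 0% = enzyme with DMSO and 100% = wells lacking PAFAH1B2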
pPAFAH FP inh – inhibitors of human plasma PAF acetylhydrolase (pPAFAH); AID 463082; Q13093; recombinant pPAFAH, FP-rhodamine probe fluorescence polarization; actives 1.5% (n = 330,000); inhibition, % at 3.39 µM;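 active = inhibition above the mean inhibition across the screen plus 3 SD, cut at about 25% in these data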;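 note: inhibitors block binding of the rhodamine activity-based probe so polarization drops; 0% = enzyme with DMSO and 100% = wells lacking pPAFAH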
Target sequence (Q13093 whole entry, looked up): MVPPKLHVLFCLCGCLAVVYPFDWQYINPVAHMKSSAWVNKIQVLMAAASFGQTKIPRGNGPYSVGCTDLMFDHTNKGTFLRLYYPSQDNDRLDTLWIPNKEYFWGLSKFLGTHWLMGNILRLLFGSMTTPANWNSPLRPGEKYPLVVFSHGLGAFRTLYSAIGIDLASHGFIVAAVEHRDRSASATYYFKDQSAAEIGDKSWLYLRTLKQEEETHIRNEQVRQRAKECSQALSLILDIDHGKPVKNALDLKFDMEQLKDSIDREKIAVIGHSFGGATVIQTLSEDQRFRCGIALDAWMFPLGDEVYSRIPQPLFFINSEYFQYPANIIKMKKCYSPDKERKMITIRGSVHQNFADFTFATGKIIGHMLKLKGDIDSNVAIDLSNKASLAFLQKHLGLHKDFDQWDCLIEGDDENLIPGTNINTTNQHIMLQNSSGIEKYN
PAFAH2 FP inh – PAFAH2 (human) inhibition; recombinant PAFAH2, FP-rhodamine activity probe, fluorescence polarization; inhibition, % at 3.39 µM; Q99487; actives 0.99% (n = 340,000);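 active = inhibition above the mean over all tested compounds plus 3 SD, cut at about 30% in these data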;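 note: inhibitors block probe labeling of enzyme so polarization drops; 0% = enzyme with DMSO and 100% = wells lacking PAFAH2 protein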
Fam108B inh – blocks mouse Fam108B hydrolase in RBBP9 counter-screen; actives 0.33% (n = 300,000); recombinant Fam108B, FP-Rh probe fluorescence polarization; inhibition, % at 9.51 µM;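 active = inhibition above the screen mean inhibition plus 3 SD, computed separately per campaign, cut at about 18% in these data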;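 note: inhibitors lower polarization as less probe binds the enzyme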
PME-1 primary – PME-1 (human) inhibition; Q9Y570; recombinant PME-1, FP-Rh probe fluorescence polarization; inhibition, % at 5.9 µM; actives 0.53% (n = 320,000); AID 2130;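 active = inhibition above the campaign mean of all compounds plus 3 SD, cut at about 26% in these data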;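 note: competitive labeling of PME-1 active site by serine hydrolase directed probe; 0% = PME-1 with DMSO and 100% = wells lacking PME-1 enzyme; inhibitors block probe labeling so polarization falls and inhibition rises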
PAFAH1B3 FP inh – blocks human PAF acetylhydrolase 1B catalytic subunit 3; Q15102; recombinant PAFAH1B3, FP-rhodamine probe, fluorescence polarization; inhibition, % at 3.39 µM; actives 0.28% (n = 340,000); AID 492972;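 active = inhibition above the screen-wide average of all tested compounds plus 3 SD, cut at about 25% in these data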;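 note: 0% = enzyme with DMSO only and 100% = wells lacking PAFAH1B3 protein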
PAFAH2 confirm – confirmation of human PAFAH2 inhibitors | actives 65% (n = 2,300) | recombinant PAFAH2, FP-rhodamine activity probe, fluorescence polarization | inhibition, % at 3.39 µM | shares compounds with PAFAH2 FP inh;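 active = mean inhibition over three repeats above a set limit taken from the earlier primary screen, cut at about 30% in these data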;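 note: inhibitor blocks binding of rhodamine activity probe so polarization falls; 0% = enzyme with DMSO and 100% = wells lacking PAFAH2 protein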
An asterisk follows results filed as active; x = no result given. An excerpt weighted towards active compounds, which were near 2.8% of everything screened.

SMILES	PAFAH1B2 inh	pPAFAH FP inh	PAFAH2 FP inh	Fam108B inh	PME-1 primary	PAFAH1B3 FP inh	PAFAH2 confirm
CC1(C)CC[C@]2(C(=O)n3ccnc3)CC[C@]3(C)[C@H](C(=O)C=C4[C@@]5(C)C=C(C#N)C(=O)C(C)(C)[C@@H]5CC[C@]43C)[C@@H]2C1	9	x	14	x	x	3	x
Cc1ccc(NC(=O)COC(=O)c2ccc(OC(F)F)cc2)cc1S(=O)(=O)N1CCCCC1	-2	x	51*	x	x	-1	42*
O=C(COC(=O)c1ccco1)Nc1cccc(S(=O)(=O)N2CCCCC2)c1	5	-2	49*	x	x	-1	41*
CN1C(=O)c2ccc(NC(=O)CCS(=O)(=O)c3ccccc3)cc2C1=O	-1	1	-5	0	1	6	x
C/C(CC(=O)Nc1ccc(N(C)C)cc1)=N\NC(=O)C(=O)NCc1ccccc1	10	5	46*	-1	7	-3	-6
CCOc1ccc(C(=O)OCC(=O)NCCCc2ccccc2)cc1	1	13	55*	-2	1	-2	35*
O=C1CCCC/C=C\C[C@H](CC(=O)N(CCO)Cc2ccccc2)C(=O)N[C@@H](c2ccccc2)CO1	4	6	48*	x	x	7	33*
O=C(COC(=O)c1ccc(O)cc1O)NC1CCCCCC1	5	10	46*	x	-9	3	31*
CN(C(=O)c1cc(COc2c(F)cccc2F)on1)C1CCOC1 (configuration not stated)	3	-3	4	-2	6	0	x
CC1CCCC(NC(=O)COC(=O)c2ccccc2[N+](=O)[O-])C1C (configuration not stated)	6	7	65*	0	-2	1	57*
COc1cc(OC)cc(C(=O)OCC(=O)NCCCc2ccccc2)c1	-1	5	15	-2	1	3	x
CCOc1cc(N2CCOCC2)c(OCC)cc1NC(=O)COC(=O)c1ccccc1OC(F)F	1	x	5	x	x	3	x
COc1ccc(OC)c(/C=C/C(=O)Oc2ccc(C(C)=O)cc2)c1	0	6	18	-2	6	2	x
COCCCNC(=O)CSc1nc2cc(C(=O)NCCOC)ccc2c(=O)n1Cc1ccc2c(c1)OCO2	0	4	3	-4	-10	12	x
CN(c1cccc(NC(=O)Nc2cccc(Cl)c2)c1)S(C)(=O)=O	-4	-6	-10	-3	-18	3	x
CC1CCCC(NC(=O)COC(=O)/C=C/c2ccc([N+](=O)[O-])cc2)C1C (configuration not stated)	5	11	62*	x	x	9	20
COc1cccc(/C=N/NC(=S)Nc2cccc(S(=O)(=O)N(C)C)c2)c1	3	2	4	-1	15	6	x
Cc1noc(C)c1COc1ccc(C(=O)OCC(=O)Nc2ccc3c(c2)OCO3)cc1	0	15	80*	1	-6	3	86*
CCC(=O)c1cc(Br)ccc1OCC(=O)N1CCN(S(=O)(=O)c2ccccc2)CC1	0	x	-2	x	x	-10	x
COc1ccccc1CNC(=O)COC(=O)c1ccc(C)s1	4	21	75*	x	5	3	62*
CCCCNc1c(-c2cccc(-c3ccc(OC)cc3)c2)nc2cc(C)ccn12	6	15	1	x	x	6	x
COc1ccc(C(=O)OCC(=O)Nc2cccc(S(=O)(=O)N3CCCCCC3)c2)cc1[N+](=O)[O-]	-4	x	38*	x	x	-2	26
COc1ccccc1NC(=O)COC(=O)c1cc2c(s1)CCC2	1	x	54*	x	x	1	38*
Cc1cc(C(=O)OCC(=O)Nc2ccccc2)c(C)o1	0	4	78*	-1	2	5	74*
CCOC(=O)C1CN(S(=O)(=O)c2ccc(Cl)cc2)c2cc(S(=O)(=O)CC)ccc2O1 (configuration not stated)	x	4	x	1	10	x	x
SMILES	PAFAH1B2 inh	pPAFAH FP inh	PAFAH2 FP inh	Fam108B inh	PME-1 primary	PAFAH1B3 FP inh	PAFAH2 confirm
COc1ccc(C(CNC(=O)c2cccc(S(=O)(=O)Nc3ccc(F)cc3)c2)N2CCCCC2)cc1 (configuration not stated)	-1	x	1	x	x	0	x
O=C(COC(=O)c1ccc(O)cc1)NC(c1ccccc1)c1ccccc1	10	17	46*	x	x	1	36*
O=C(COC(=O)c1cccs1)Nc1cccc(Cl)c1	8	6	91*	x	0	7	89*
COc1cc(/C=C2\SC(=O)N(c3ccc(O)cc3)C2=O)cc(OC)c1OC	-3	1	-1	2	3	5	x
Cc1csc(CN(C)C(=O)CC2C(=O)NCCN2Cc2ccc(F)c(F)c2)n1 (configuration not stated)	2	-5	-4	-3	-3	9	x
O=C(COC(=O)/C=C/c1cccc(C(F)(F)F)c1)NC1CCCCCC1	1	-4	31*	x	0	3	43*
